# Assay results as given in the supplement of paper PMC6555819.
# Tested on: PPARg:RXRa IVT, anti-PPARg (NR concentration 270 nM, RXRa partner concentration 90 nM)
# Experiment: PBM binding z-score (relative to random genomic background probes); higher = stronger binding; sequences stand for … in GC…GCGATTGACAGCGTAGAATGAAGG
# How it was run: (§1)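 For binding z-scores, the reference was random background probes on custom Agilent 4×180K protein-binding microarrays. These arrays were incubated 1 h with ligand-free nuclear receptor dimers in PBS pH 7.4, 2% milk, 0.02% Triton X-100, 1 mM DTT, 0.2 mg/mL BSA and 0.4 mg/ml salmon testes DNA. Fluorescence was scanned after antibody detection of each partner (one per run) and regression-normalized.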
row,Sequence,PBM binding z-score
1,CCGACTGGGCCAAAGGTTACCATACTCAGTACGA,5.5
2,AGTAAAAGTTCATCTAGGTAACGTAAGATATGCT,2.83
3,CCTTACGGGTCACTGACAGGTTATATCATTTGGA,3.76
4,GCGACTGGGGCATCAGCAGCTTACCATAACTTAA,2.77
5,GCTGCTAGGTCAACTAATGGTCAGCTAAAGCTCG,3.84
6,CCTACTGGGCCACGAAGGGTCATTGATTCAGTGA,5.28
7,ACAGACAGGTGATGAAGGTAACTAAGGCTATCAT,0.73
8,TCTTGTAGATCAAGCAGGTTGAGAAAGCCTGAGT,0.256
9,TCTATTAGTTGATTAGGGCGACCGAAACAGCGGA,0.486
10,CTACCAAGGTGAGCAAGGTCGTTGATTACTATTC,1.62
11,ATCGAAAGGTCGTGAGGTGGGTATACAGAAAGGC,1.94
12,CTCGAAAGGTCGCTTGAGGTGAGTATACGGATAA,1.84
13,CCTTACGGGTCAAGGCTATAGCACGGGTGGTACG,3.1
14,AGAATGAGGTTATTAAGATTAGGGAATTGCGGTC,2.43
15,TCTCGGAGGACTCGAAAGGTCAGAGCTCGACATC,0.952
16,ATCTCTAGGTATAGTTCAGTGAAAGATCGATAGA,0.496
17,CATACTAGGTCACGAAAGGTCAAAGTCGAATGAC,8.34
18,CCTACTGGGCCCAAGGTCATTGATTCCAATGCTC,3.05
19,GGAACGATGGCAAGTTGATAGCAGAGTTTGATGG,-0.751
20,TCTTGTAGATCATAGGTTAAGAAAGCCGAAGCCT,1.96

row,Sequence,PBM binding z-score
1,CGTCCAAGGTCAAAGGCCAGTGAAGAGATGACGG,4.02
2,TCATATAGGTAAACAAGTGAAAGTCCGTAAGTTA,2.87
3,CCTTACGGGTCACTGACAGGTTATAACATTTGGA,3.86
4,ATATGTACGTTATCGGGTCATTCAGTTTGCGCAT,2.37
5,CCTTCTGGGCCAAGGTCATTGATCAGTCAAAGCA,4.03
6,TCTATTCGTTGAAGGGCAACCGACGAGTCCGTTT,0.764
7,CATAGTTGGTCAGGAGGTCACACACCGGATATGA,3.71
8,CGTCCAAGGTCAGCAGGTCAGTGATAGCGACGTG,3.76
9,AACTCTAGGTAACAAGTTCAGTGAAAGAGAGGAC,2.65
10,CCTACTGGGCCATTCAGAGTTCATTGATCATATG,3.73
11,CCTACTGGTCCAAAAAGGTCATTGATGCCGATAA,1.54
12,AGAATGAGGTTAACATCAGGGAAACAGAATACAT,3.79
13,CCTACTGGGCCAAAGGTCATTAATTCCAATGCTC,6.79
14,TAGCCTGGGTCAGATCGGGCCAGTATACGCTATA,0.885
15,ACAGACAGGTGATGGAGGTAACTCAGGCTATCAT,0.744
16,AGAATGAGGTTATTACGATCAGGGAATTGCGGTC,2.51
17,TCCTGTAGATCAATAGAGGTTAAGAAAGTGCGCT,0.459
18,ACAGACAGGTGATGAGGGTAACTCAGGCTATCAT,0.685
19,GCTGCTAGGACAACTGATGGTCAGCTAAAGCTCG,-0.573
20,ACTAGCAGGCCAAGTTTGGGTCACTCGAACAAAG,1.36

# Tested on: PPARg DBDmut:RXRa IVT, anti-PPARg (DBD mutation: PPARg1 K132A/R137A, NR concentration 270 nM, RXRa partner concentration 90 nM)
# Experiment: as above
# How it was run: as §1
row,Sequence,PBM binding z-score
1,CCGACTGGGCCAAAGGTTACCATACTCAGTACGA,0.219
2,AGTAAAAGTTCATCTAGGTAACGTAAGATATGCT,1.21
3,CCTTACGGGTCACTGACAGGTTATATCATTTGGA,1.37
4,GCGACTGGGGCATCAGCAGCTTACCATAACTTAA,-0.78
5,GCTGCTAGGTCAACTAATGGTCAGCTAAAGCTCG,-0.334
6,CCTACTGGGCCACGAAGGGTCATTGATTCAGTGA,-0.0977
7,ACAGACAGGTGATGAAGGTAACTAAGGCTATCAT,0.827
8,TCTTGTAGATCAAGCAGGTTGAGAAAGCCTGAGT,-0.788
9,TCTATTAGTTGATTAGGGCGACCGAAACAGCGGA,0.791
10,CTACCAAGGTGAGCAAGGTCGTTGATTACTATTC,-0.318
11,ATCGAAAGGTCGTGAGGTGGGTATACAGAAAGGC,0.885
12,CTCGAAAGGTCGCTTGAGGTGAGTATACGGATAA,-0.0758
13,CCTTACGGGTCAAGGCTATAGCACGGGTGGTACG,-0.373
14,AGAATGAGGTTATTAAGATTAGGGAATTGCGGTC,1.23
15,TCTCGGAGGACTCGAAAGGTCAGAGCTCGACATC,-0.254
16,ATCTCTAGGTATAGTTCAGTGAAAGATCGATAGA,1.64
17,CATACTAGGTCACGAAAGGTCAAAGTCGAATGAC,2.56
18,CCTACTGGGCCCAAGGTCATTGATTCCAATGCTC,-0.816
19,GGAACGATGGCAAGTTGATAGCAGAGTTTGATGG,-1.07
20,TCTTGTAGATCATAGGTTAAGAAAGCCGAAGCCT,0.499

row,Sequence,PBM binding z-score
1,CGTCCAAGGTCAAAGGCCAGTGAAGAGATGACGG,0.425
2,TCATATAGGTAAACAAGTGAAAGTCCGTAAGTTA,1.04
3,CCTTACGGGTCACTGACAGGTTATAACATTTGGA,0.537
4,ATATGTACGTTATCGGGTCATTCAGTTTGCGCAT,1.71
5,CCTTCTGGGCCAAGGTCATTGATCAGTCAAAGCA,-0.283
6,TCTATTCGTTGAAGGGCAACCGACGAGTCCGTTT,0.959
7,CATAGTTGGTCAGGAGGTCACACACCGGATATGA,1.32
8,CGTCCAAGGTCAGCAGGTCAGTGATAGCGACGTG,-0.113
9,AACTCTAGGTAACAAGTTCAGTGAAAGAGAGGAC,0.517
10,CCTACTGGGCCATTCAGAGTTCATTGATCATATG,-0.222
11,CCTACTGGTCCAAAAAGGTCATTGATGCCGATAA,0.257
12,AGAATGAGGTTAACATCAGGGAAACAGAATACAT,1.84
13,CCTACTGGGCCAAAGGTCATTAATTCCAATGCTC,0.543
14,TAGCCTGGGTCAGATCGGGCCAGTATACGCTATA,-0.83
15,ACAGACAGGTGATGGAGGTAACTCAGGCTATCAT,0.159
16,AGAATGAGGTTATTACGATCAGGGAATTGCGGTC,1.02
17,TCCTGTAGATCAATAGAGGTTAAGAAAGTGCGCT,0.335
18,ACAGACAGGTGATGAGGGTAACTCAGGCTATCAT,-0.934
19,GCTGCTAGGACAACTGATGGTCAGCTAAAGCTCG,-1.55
20,ACTAGCAGGCCAAGTTTGGGTCACTCGAACAAAG,-0.745
